Laboratory results reported in PubChem BioAssay AID687043 (Milwaukee Institute for Drug Discovery, 2013).
Out of some 16,000 compounds screened, about 250 (1.6%) were called active. Only a selection was taken, and actives are over-represented in it overall. Values without a mark were called inactive.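 How the source made its calls: active means inhibition above the average over every tested compound plus 3 SD (cut at about 40% in these data); inactive means the rest.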

System: Hepatitis C virus NS3 helicase
Assay: HCV NS3 helicase inhibitors, primary screen, biochemical, fluorescence polarization, ChemBridge library (AID 687043)
Conditions: NS3h Cy5-dT15 DNA binding, at 100 µM, active compounds read high

Row | Compound | inhibition
1 | O=C(Nc1ccc(Cl)cc1)/C(=C\c1cccc([N+](=O)[O-])c1)NC(=O)c1cccs1 | 0.7%
2 | CCc1c(C)nc2cc(-c3cccs3)[nH]n2c1=O | -7.2%
3 | CC(C)Nc1nc(-c2ccc(Cl)cc2)nc2ccccc12 | 19.8%
4 | CC(=O)C1=C(C)NC(C)=C(C(C)=O)C1c1cn(-c2ccccc2)nc1-c1cccs1 | 15.6%
5 | COc1ccc(-c2nc3cc(NC(=O)C(C)C)ccc3o2)cc1OC | -6.3%
6 | Cc1ccccc1NC(=O)C(=O)NCc1ccco1 | 10.2%
7 | CCN(CC)c1ccc(/C=C2\C(=O)NC(=O)N(C)C2=O)cc1 | 27.7%
8 | COc1cc(/C=C2/SC(=S)N(C)C2=O)ccc1OC(=O)c1cccs1 | 2.6%
9 | CCOC(=O)C1=C(C)N=c2s/c(=C\c3ccc(C)o3)c(=O)n2C1c1cccc(OC)c1 (configuration not stated) | 20.2%
10 | FC(F)(F)c1ccc(/C=N\N2CCN(Cc3cccc4ccccc34)CC2)cc1 | 3.6%
11 | CC(=O)Oc1ccccc1-c1nc2s/c(=C/c3ccco3)c(=O)n2n1 | 6.7%
12 | COc1ccccc1N1CCN(/N=C(/C)c2ccncc2)CC1 | -3.7%
13 | COc1ccc2c(Cl)c(C(=O)NCc3ccc4c(c3)OCO4)sc2c1 | 17%
14 | CCC1=NN2C(=N)/C(=C/c3cc(Br)c(OCc4ccc(F)cc4)c(OC)c3)C(=O)N=C2S1 | 10.4%
15 | Clc1ccc(Cn2c(CNc3ccc(Cl)cc3)nc3ccccc32)cc1 | 9.9%
16 | COc1ccc2oc(=O)c(-c3ccc(I)cc3)cc2c1 | 1.3%
17 | COC(=O)C(NC(=O)c1ccccc1)C12CC3CC(CC(C3)C1)C2 (configuration not stated) | 7.5%
18 | O=C1NC(=O)C(=Cc2cc([N+](=O)[O-])cc(Br)c2O)C(=O)N1 | 48.9% (active)
19 | O=C(NNC(=O)c1ccc(-c2ccccc2)cc1)Nc1ccccc1 | 6.7%
20 | COc1ccc(Cl)cc1NC(=O)Cn1nc([N+](=O)[O-])cc1C | 11.3%
21 | Cc1cccc(N2C(=O)S/C(=C/c3ccc(N(C)C)cc3)C2=O)c1 | 15.9%
22 | O=C(c1nn2c(c1Cl)NC(c1cccs1)CC2C(F)(F)F)N1CCN(c2ccc(F)cc2)CC1 (configuration not stated) | 5.2%
23 | Cc1ccc(N2C(=O)CC(NCCc3ccccc3F)C2=O)cc1 (configuration not stated) | 8.2%

Row | Compound | inhibition
24 | Oc1ccc(Br)cc1CN1CCN(Cc2ccccn2)CC1 | -7.5%
25 | CSc1ccc(C(C2=C(O)CC(C)(C)CC2=O)C2C(=O)CC(C)(C)CC2=O)cc1 (configuration not stated) | 5.7%
26 | CCOC(=O)c1ccc(NC(=O)CN(c2cccc([N+](=O)[O-])c2)S(=O)(=O)c2ccccc2)cc1 | 24.9%
27 | COc1cc(/C=C2/SC(=S)NC2=O)ccc1OCCOCCOc1ccc(C)cc1 | 18.6%
28 | CC(C)(C)c1ccc(C2C(C(=O)c3ccco3)=C(O)C(=O)N2c2ncc(S(=O)(=O)c3ccc([N+](=O)[O-])cc3)s2)cc1 (configuration not stated) | 9.7%
29 | O=C(CN(c1cccc(Br)c1)S(=O)(=O)c1ccccc1)N1CCOCC1 | 3.1%
30 | O=c1c2c(nc3cc(-c4cccc(F)c4)[nH]n13)CCS2 | 57.3% (active)
31 | Cc1cccc(NC(=O)CSc2ncn[nH]2)c1 | 1.3%
32 | O=C(/C=C/c1cc2c(cc1Br)OCO2)c1cccc([N+](=O)[O-])c1 | 2.3%
33 | COc1ccc(OC)c(C=NN2CCN(Cc3ccc(C)cc3C)CC2)c1 | 11.9%
34 | O=C(Nc1ccc(Cl)c(Cl)c1)Nc1nnc(-c2ccc(F)cc2)s1 | 21.5%
35 | O=C1NC(=Nc2ccc(F)cc2)S/C1=C/c1ccc(Br)cc1 | 4.6%
36 | Cc1ccc(CCC(=O)Nc2ncc(Cc3ccc(F)cc3)s2)o1 | -10.4%
37 | Cc1ccc(/C=C/C(=O)Nc2ccc(Br)cc2)o1 | 42.5% (active)
38 | O=C(NC(=S)Nc1ccc2oc(-c3cccnc3)nc2c1)c1ccc(Cl)cc1 | -3.5%
39 | COC(=O)C1=C(C)NC2=C(C(=O)CC(c3ccc(OC)c(OC)c3)C2)C1c1ccc(OC)c(OC)c1 (configuration not stated) | 7.3%
40 | CCN(CC)c1ccc(/C=C2\C(=O)NC(=O)N(c3ccc(OC)cc3)C2=O)c(OC)c1 | -5.2%
41 | Cn1c(=O)c2c(nc(Sc3ncn[nH]3)n2C)n(C)c1=O | -6.5%
42 | CCN1C(=O)C(=Cc2ccc(O)cc2)C(=O)NC1=S | 65.4% (active)
43 | CCC(=O)/C=C1\Sc2ccccc2N1CC | -1.3%
44 | COC(=O)c1cc(C(=O)N(Cc2ccccc2)c2ccccn2)cc([N+](=O)[O-])c1 | 8.4%
45 | CCOc1ccc(NC(=O)CC2S/C(=N/N=C3/CCCc4ccccc43)NC2=O)cc1 (configuration not stated) | 16.3%
46 | CCOc1ccccc1NC(=O)CN(c1ccc(OC)cc1)S(=O)(=O)c1ccc(C)cc1 | 13.8%

Row | Compound | inhibition
47 | Cc1ccc(S(=O)(=O)c2ccc(Sc3ccc(Cl)cc3)cc2)cc1 | 15.4%
48 | CCC(=O)N1CCN(c2ccc(C(=O)c3ccccc3)cc2F)CC1 | -2.8%
49 | Cc1ccc([N+](=O)[O-])cc1NC(=O)C1CC1(c1ccccc1)c1ccccc1 (configuration not stated) | 1.8%
50 | CCOC(=O)C1=C(C)N=c2s/c(=C\c3ccc(F)cc3)c(=O)n2C1c1cccc(OC)c1 (configuration not stated) | 10%
51 | COc1ccc(C2=N/C(=C/c3ccccc3OC)C(=O)N2c2ccccc2)cc1 | 8.2%
52 | CC1=C(C(=O)OCC2CCCO2)C(c2cccc(C(F)(F)F)c2)C2=C(CCCC2=O)N1 (configuration not stated) | -1.6%
53 | CSc1nsc(SC)c1NC(=O)OCC1([N+](=O)[O-])COC(C)(C)OC1 | 3.2%
54 | COC(=O)c1cc(NC(=O)c2ccc(OC)cc2)cc(C(=O)OC)c1 | 1.9%
55 | CC(C)c1ccc(/C=C(\C(=O)c2ccccc2Cl)c2nc3ccccc3o2)cc1 | 10.6%
56 | O=C(NCc1ccccc1)C1CC(=O)N(c2ccc(Cl)cc2)C1 (configuration not stated) | 2.8%
57 | O=C(Nc1ccc(Oc2ccccc2)cc1)c1ccco1 | 12%
58 | COc1cc(/C=C2/C(=O)N(c3ccccc3)N=C2C)ccc1OC(=O)c1cccs1 | 11.4%
59 | O=C1C2ON(c3ccccc3)C(c3ccc(Br)cc3)C2C(=O)N1c1ccccc1C(F)(F)F (configuration not stated) | 13.4%
60 | CC(C)(C)C(=O)COc1ccc2c(-c3ccccc3)cc(=O)oc2c1 | 14.2%
61 | O=C(/C=C/c1cccc([N+](=O)[O-])c1)Nc1ccc(O)c(-c2nc3ccccc3o2)c1 | 12.7%
62 | CCN1C(=O)/C(=C\c2cn(CCOc3ccccc3)c3ccccc23)SC1=S | 11.7%
63 | CCN(CC)c1ccc(C=C2C(=O)N(C)C(=O)N(C)C2=O)c(O)c1 | 120% (active)
64 | Cc1ccccc1OCC(=O)Nc1ccc(OC(F)(F)F)cc1 | 2.3%
65 | CCCCCCN1C(=O)C(O)=C(C(C)=O)C1c1ccc(Br)cc1 (configuration not stated) | -0.7%
66 | CCc1ccc2oc(-c3ccc(NC(=O)c4ccccc4[N+](=O)[O-])cc3)nc2c1 | 17.7%
67 | COc1cccc(C=C2C(=O)NC(=O)NC2=O)c1O | 15.5%
68 | Cc1ccc(S(=O)(=O)Nc2cc(-c3ccc(F)cc3)[nH]n2)cc1 | -6.5%
69 | O=C(NC(=S)Nc1ccc(-c2nc3cc(Cl)ccc3o2)cc1)c1ccco1 | 124% (active)

Row | Compound | inhibition
70 | Cc1cc(C)cc(N2C(=O)NC(=O)/C(=C\c3ccc(F)cc3)C2=O)c1 | 21.8%
71 | O=C(NC(c1ccccc1)c1ccccc1)c1ccc([N+](=O)[O-])cc1Cl | 14.7%
72 | CC(Oc1cccc(Cl)c1)C(=O)Nc1ccccc1C(=O)N1CCN(Cc2ccccc2)CC1 (configuration not stated) | 0.3%
73 | O=C(COc1ccc(Br)cc1)Nc1cccc2nsnc12 | 6%
74 | N#CC(C#N)=C1CCCc2ccccc2N1 | -4.1%
75 | O=C1c2ccc(C(c3ccc4c(c3)C(=O)N(c3ccccc3)C4=O)(C(F)(F)F)C(F)(F)F)cc2C(=O)N1c1ccccc1 | 8.7%
76 | COc1cc(C=C2C(=O)NC(=O)NC2=O)ccc1OCCOc1ccc([N+](=O)[O-])cc1 | 52.6% (active)
77 | O=c1[nH][nH]c(=O)c2cc(N3CCCC3)ccc12 | 4.3%
78 | CC(C)n1c(O)c(C2=c3ccccc3=NC2=O)sc1=S | 6.8%
79 | O=[N+]([O-])c1ccc2c(c1)S(=O)(=O)N=C2Nc1cccnc1 | -7.4%
80 | O=C(/C=C/c1cc(Br)cs1)Nc1cccc(C(F)(F)F)c1 | 14.4%
81 | Cc1ccc2c(C)[n+](C)ccn12 | 15.6%
82 | O=C(NC(=S)Nc1ccc2oc(-c3ccc(Br)cc3)nc2c1)c1ccco1 | 17%
83 | COc1ccccc1N1CCN(C(=O)c2cnn3c2NC(c2ccc(Br)cc2)CC3C(F)(F)F)CC1 (configuration not stated) | 7.2%
84 | O=c1oc2ccc3ccccc3c2cc1-c1ccc(I)cc1 | 4.2%
85 | Cc1ccc(N2C(=O)CC(NCc3ccc(F)cc3)C2=O)cc1 (configuration not stated) | 5%
86 | O=S(=O)(Nc1ccc(O)c(-c2c(O)ccc3ccccc23)c1)c1cc(Cl)ccc1Cl | 4.2%
87 | CCOC(=O)c1c(C)nc2n(/N=C\c3ccc([N+](=O)[O-])cc3)c3ccccc3n12 | 6.3%
88 | COc1ccc(-c2noc(-c3ccc(Br)cc3)n2)cc1 | 3.3%
89 | CCOC(=O)c1ccc(NC(=O)c2ccccc2OC)cc1 | 17.7%
90 | O=C(c1ccncc1)N1N=C(c2ccc(Cl)cc2)CC1(O)C(F)(F)F (configuration not stated) | 13.4%
91 | O=C1NC(=Nc2ccc(F)cc2)S/C1=C\c1cccs1 | 12.6%
92 | CC(=O)n1nc(C)c2c(-c3ccccc3)c3cc(Br)ccc3nc21 | 0.3%
